hcDAF12 agonist: H. contortus DAF-12 nuclear receptor activators, primary screen, cell-based, luminescence, HEK293, lit1-tk-luc reporter; 1.4% of 370,000 active; AID 652067, 2013; activation, % at 6.8 µM; HEK293 hcDAF-12 lit1-tk-luc reporter; 0% DMSO, 100% Δ7-dafachronic acid;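 active = activation above the mean of all tested compounds plus 3 SD, cut at about 5.5% in these data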;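 note: 100% = response to 3 µM Δ7-dafachronic acid high control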
SMARCA2 activ: SMARCA2 (BRM) function activators, primary screen, cell-based, luminescence, high throughput; MG213 cells, MMTV-luciferase reporter, dexamethasone, overnight; activation, % at 9.1 µM; 1% of 370,000 active; AID 652017, 2013; in the data active = activation above about 7.8%;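 note: 0% = vehicle wells and 100% = reference activator wells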
ssDAF12 agonist: S. stercoralis DAF-12 nuclear receptor activators, primary screen, cell-based, luminescence, HEK293, GRIP1 co-expression, lit1-tk-luc; 1% of 370,000 active; activation, % at 6.8 µM; HEK293 ssDAF-12/GRIP1 lit1-tk-luc reporter; % of 3 µM dafachronic acid response;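 active = activation above the mean over all tested compounds plus 3 SD, cut at about 0.9% in these data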;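 note: 0% = DMSO-only wells and 100% = 3 µM delta7-dafachronic acid wells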
DAX1 inh-1: DAX1 (NR0B1) inhibitors on StAR promoter, primary screen, cell-based, luminescence, SF-1 (NR5A1), full-length DAX-1 | 1.1% of 370,000 active | HEK293T StAR-luciferase reporter, SF-1/DAX-1 repression relief | inhibition, % at 6.8 µM;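 active = inhibition above the mean over all tested compounds plus 3 SD, cut at about 3.6% in these data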;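 note: 0% = DAX-1 cells with DMSO and 100% = cells lacking DAX-1 with DMSO; higher inhibition means more luminescence from relief of DAX-1 repression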
DAX1 inh-2: DAX1 (NR0B1) inhibitors, primary screen, cell-based, HEK293, Gal4-DAX1, luciferase luminescence; Nuclear receptor subfamily 0 group B member 1 (Homo sapiens), P51843; HEK293 Gal4-DAX1 luciferase reporter; inhibition, % at 6.75 µM; 0.99% of 340,000 active; AID 504766, 2011;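 active = inhibition above the mean over all tested compounds plus 3 SD, cut at about 4.2% in these data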;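 note: 0% = DAX1-transfected cells with DMSO and 100% = empty-vector control cells with DMSO; inhibition shows as a rise in luminescence from relieved DAX1 repression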
Target sequence (P51843 207-470 limits assumed): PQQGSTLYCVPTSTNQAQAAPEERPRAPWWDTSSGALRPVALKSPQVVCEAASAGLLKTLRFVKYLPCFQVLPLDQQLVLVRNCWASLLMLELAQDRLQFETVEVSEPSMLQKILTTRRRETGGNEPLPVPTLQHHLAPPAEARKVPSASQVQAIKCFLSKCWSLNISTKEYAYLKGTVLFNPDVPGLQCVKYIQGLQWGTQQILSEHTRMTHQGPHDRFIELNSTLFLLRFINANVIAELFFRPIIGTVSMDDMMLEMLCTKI
hgDAF-12 ag: H. glycines DAF-12 receptor agonists, primary screen, cell-based, luminescence, HEK293, GAL4 fusion, UAS-luciferase; activation, % at 6.8 µM; HEK293 GAL4-hgDAF12 UAS-luciferase reporter, agonist luminescence; normalized to butyrate control; 1.8% of 370,000 active;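 active = activation above a cutoff set at the mean of all screened compounds plus 3 SD, cut at about 10% in these data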;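 note: 0% = DMSO wells and 100% = sodium butyrate wells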
DAX1 conf: DAX1 (NR0B1) inhibitors relieving SF-1 repression, confirmation, cell-based, luminescence, HEK293T, full-length DAX-1, SF-1 activated StAR promoter. shares compounds with DAX1 inh-1. HEK293T StAR-promoter luciferase reporter, SF-1/DAX-1 repression. inhibition, % at 6.8 µM. 87% of 2,400 active. AID 652134, 2013;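 active = inhibition above the average of every tested compound plus 3 SD, cut at about 3.8% in these data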;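 note: 0% = DAX-1 cells with DMSO and 100% = no DAX-1 control cells with DMSO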
SF1 mutant ctr: StAR reporter signal changes without DAX1, counter-screen for DAX1 inhibitor project, cell-based, luminescence, AF-2 mutant SF-1, transactivation; shares compounds with DAX1 inh-1; HEK293 StAR-luciferase, SF-1 AF2 mutant; inhibition, % at 6.8 µM; 78% of 2,400 active; AID 652136, 2013;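 active = inhibition above the mean of all tested compounds plus 3 SD, cut at about 3% in these data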;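 note: 0% = DAX-1 transfected cells with DMSO and 100% = cells without DAX-1 with DMSO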
SMARCA2 conf: SMARCA2 (BRM) function activators, confirmation, cell-based, luminescence, triplicate. activation, % at 9.1 µM. AID 652260, 2013. shares compounds with SMARCA2 activ. 30% of 3,500 active. MG213 cells, MMTV-luciferase with dexamethasone, overnight; MG213 cells expressing E1A, Rb sequestered; DMSO wells 0%, reference activator 100%;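 active = activation above its plate's cutoff, the mean activation of tested wells plus 3 SD, cut at about 7.9% in these data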
GAL4-VP16 Luc: GAL4-VP16 luciferase reporter activation, counter-screen for SMARCA2 (BRM) activator project, cell-based, pG5luc, luminescence, high throughput; shares compounds with SMARCA2 activ; HEK293 GAL4-VP16 pG5luc reporter; scaled: DMSO wells 0%, SAHA wells 100%; activation, % at 9.1 µM; 41% of 3,500 active; AID 686939, 2013;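 active = activation above the solvent-only control well mean plus 3 SD, averaged across control plates, cut at about 5.2% in these data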
LXRb hcDAF ctr: LXR agonists, Gal4 luciferase reporter, confirmation, counter-screen for hcDAF-12 agonist project, cell-based, luminescence, HEK293, H. contortus campaign; shares compounds with hcDAF12 agonist; HEK293 Gal4-LXR tk-luc reporter, 24 h; normalized: DMSO 0%, positive control 100%; activation, % at 6.8 µM; 3,400 tested, under 10 active; AID 743027, 2013;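 active = mean percent activation of the reporter above a cutoff set as the average over tested compounds plus their standard deviation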
Target sequence (P55055 whole entry, looked up, the tested form may be a part): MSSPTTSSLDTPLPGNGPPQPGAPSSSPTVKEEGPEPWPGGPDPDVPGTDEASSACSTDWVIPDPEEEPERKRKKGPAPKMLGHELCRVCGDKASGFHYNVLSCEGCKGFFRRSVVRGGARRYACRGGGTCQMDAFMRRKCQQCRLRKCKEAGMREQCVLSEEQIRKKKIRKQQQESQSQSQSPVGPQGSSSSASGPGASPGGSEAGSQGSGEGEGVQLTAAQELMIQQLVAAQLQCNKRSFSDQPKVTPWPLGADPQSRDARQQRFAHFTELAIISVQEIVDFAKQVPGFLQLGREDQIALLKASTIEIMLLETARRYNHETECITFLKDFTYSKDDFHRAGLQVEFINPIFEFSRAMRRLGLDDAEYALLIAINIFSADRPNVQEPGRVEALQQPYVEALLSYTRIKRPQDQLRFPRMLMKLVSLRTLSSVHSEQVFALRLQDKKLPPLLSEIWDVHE
hcDAF12 ag: H. contortus DAF-12 receptor agonists, confirmation, cell-based, luminescence, HEK293, lit1-tk-luc, triplicate; shares compounds with hcDAF12 agonist; activation, % at 6.8 µM; 61% of 3,400 active; HEK293 hcDAF-12 lit1-tk-luc reporter; % of Δ7-dafachronic acid response;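 active = mean activation across triplicate tests above the threshold derived from the earlier primary screen, cut at about 5.5% in these data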;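 note: 0% = DMSO only wells and 100% = 3 µM Δ7-dafachronic acid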
hgDAF12 conf: H. glycines DAF-12 receptor agonists, confirmation, cell-based, luminescence, HEK293, GAL4-LBD fusion; shares compounds with hgDAF-12 ag; activation, % at 6.8 µM; HEK293 GAL4-hgDAF12 luciferase reporter, agonist mode; percent of butyrate response; AID 743050, 2013; 80% of 3,300 active;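 active = mean activation over triplicate wells above the hit cutoff derived from the earlier primary screen, cut at about 11% in these data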;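 note: 0% = DMSO low control and 100% = 2 mM sodium butyrate high control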
LXR ag 2: LXR agonists, Gal4 luciferase reporter, confirmation, counter-screen for hgDAF-12 agonist project, cell-based, luminescence, HEK293, H. glycines campaign | shares compounds with hgDAF-12 ag | 24 h | activation, % at 6.8 µM | 3,300 tested, under 10 active;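 active = mean activation of the triplicate above a set limit carried over from the primary screen, none filed active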
An asterisk follows results filed as active; nt = no result given. An excerpt weighted towards active compounds, which were near 4.8% of everything screened.

SMILES | hcDAF12 agonist | SMARCA2 activ | ssDAF12 agonist | DAX1 inh-1 | DAX1 inh-2 | hgDAF-12 ag | DAX1 conf | SF1 mutant ctr | LXRb hcDAF ctr | hcDAF12 ag | hgDAF12 conf | LXR ag 2 | others
COc1cccc(CNC(=O)CCNC(=O)N2CC(=O)Nc3ccccc32)c1 | 1 | -4 | -1 | 1 | 3 | 6 | nt | nt | nt | nt | nt | nt
O=C1Nc2ccccc2N(C(=O)c2ccc3ccccc3c2)C1c1nc2ccccc2[nH]1 (configuration not stated) | 6.7* | 5 | 1.8* | 13* | nt | 27* | 3 | 2.9* | 0 | 1 | 10 | 0
O=C(Nc1cccc(-c2ccc(N3CCOCC3)nn2)c1)c1ccccc1Cl | 1 | 11* | 0 | 5.2* | 0 | 6 | 5.2* | 5.0* | nt | nt | nt | nt | SMARCA2 conf=14*;GAL4-VP16 Luc=10*
CCCCCc1nnc(NC(=O)C2=COCCO2)s1 | 9.0* | 3 | 1.9* | 11* | 3 | 20* | 10* | 5.0* | 1 | 8.0* | 14* | 1
CCOC(=O)c1sc(=NC(=O)c2ccccc2Br)n(C)c1C | 13* | 5 | 1 | 7.4* | 1 | 11* | 9.6* | 4.2* | 2 | 10* | nt | nt
C/C(=N\NC(=O)c1nn(C)c(C)c1Br)c1ccc(NC(=O)c2ccccc2F)cc1 | 7.2* | 1 | 0 | 4.2* | 4.4* | 14* | nt | nt | 0 | 0 | 2 | 0
Cc1cc(N2CCN(S(C)(=O)=O)C[C@@H]2C)ccc1N1CCN(Cc2ccccc2)[C@@H](C)C1 | -2 | -1 | -1 | -1 | nt | 2 | nt | nt | nt | nt | nt | nt
c1csc(-c2cn3ccc4ccccc4c3n2)c1 | 14* | 4 | 2.5* | 4.8* | 2 | 17* | 8.3* | 5.4* | 1 | 15* | 18* | 1
COC(=O)[C@]1(Cc2ccccc2)NC=C(C(=O)c2ccccc2)[C@@H]1c1cccs1 | 3 | -2 | -1 | 1 | nt | 1 | nt | nt | nt | nt | nt | nt
COc1ccc(C2(CNC(=O)c3ccc(OC)c([N+](=O)[O-])c3)CCCCC2)cc1OC | -2 | -2 | -1 | 0 | -2 | -9 | nt | nt | nt | nt | nt | nt
CC(C)=CCC[C@@]1(C(=O)O)[C@H]2CC=C(CO)[C@@H]1CC/C(C)=C/CC/C(C)=C/C2 | -3 | -2 | -1 | -1 | nt | -6 | nt | nt | nt | nt | nt | nt
Cc1ccc(C)c(C(=O)COc2ccc(C)nc2[N+](=O)[O-])c1 | 2 | 1 | 0 | 0 | 0 | -2 | nt | nt | nt | nt | nt | nt
CCCS(=O)(=O)Nc1c(C(=O)OC)[nH]c2ccccc12 | 10* | 1 | -1 | 0 | -1 | 1 | nt | nt | 0 | 4 | nt | nt
C/C(=N/NC(=O)c1ccoc1C)c1cccc(NC(=O)C2CC2)c1 | 7.3* | 3 | 1.0* | 6.1* | 1 | 16* | 1 | 0 | 0 | 0 | 0 | 0
CC(C)(C)NC(=O)C(c1ccncc1)n1c(-c2ccc(C(F)(F)F)cc2)nc2ccccc21 (configuration not stated) | 9.2* | 1 | 1.4* | 11* | nt | 17* | 11* | 7.9* | 1 | 5 | 17* | 1
Cc1ccc(N2C(=O)CCSC23C(=O)Nc2ccccc23)cc1 (configuration not stated) | 0 | 0 | 0 | 0 | -1 | 3 | nt | nt | nt | nt | nt | nt
Cc1ccc(NC(=O)CCc2ccccc2)cc1C | 0 | 6 | 0 | 1 | 4 | 9 | nt | nt | nt | nt | nt | nt
O=C(NC1CCCCN(Cc2cccc(C(F)(F)F)c2)C1=O)c1ccc(Cl)cc1 (configuration not stated) | -4 | -3 | -2 | -2 | nt | -4 | nt | nt | nt | nt | nt | nt
Cc1ccc(C2=NN(S(C)(=O)=O)C(c3ccc4nccnc4c3)C2)cc1 (configuration not stated) | 2 | 0 | -1 | 2 | -1 | 7 | nt | nt | nt | nt | nt | nt
Cc1ccc(O)c(C(=O)CC(=O)c2ccccc2Cl)c1 | 3 | 3 | 0 | 5.0* | 5.3* | 22* | 0 | 2 | nt | nt | 5 | 0
COc1ccc(CNc2nc3ccccc3n2C)c(OC)c1 | 3 | 8.0* | -1 | 6.4* | 0 | 13* | 12* | 7.4* | nt | nt | 15* | 0 | SMARCA2 conf=10*;GAL4-VP16 Luc=10*

Screens as filed in PubChem.
